High-throughput results deposited in PubChem BioAssay by Broad Institute.
HSF1 activator: increases HSF-1 driven luciferase reporter signal. actives 1.7% (n = 300,000). activation, % at 9 µM. NIH3T3-HGL HSF-1 luciferase reporter, MG132, 8 h; 100% = twice DMSO control signal;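 active = mean replicate activation of at least 50% with a set share of replicates each reaching 50%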;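 note: 0% = median of the neutral control wells and 100% = twice that signal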
esBAF inh: inhibitors of esBAF chromatin remodeling in mouse ES cells; reporter increase, % at 12.5 µM; Bmi1-luciferase knock-in reporter, 24 h; 100% = twice the neutral-well signal; actives 2% (n = 350,000); in the data active = activation above about 40%;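 note: 0% = median of the plate's neutral control wells and 100% = double that signal; a rise in the Bmi1 reporter signal indicates esBAF inhibition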
MITF TRPM1 HTS: increases MITF-driven TRPM1 promoter luciferase signal; actives 0.75% (n = 300,000); SK-MEL-5 TRPM1-promoter luciferase, 24 h; % of positive control, neutral wells = 0; activation, % at 12.5 µM;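 active = mean activation of at least 80% with every replicate also reaching 80%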;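 note: 0% = neutral control wells and 100% = parthenolide positive control wells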
Wnt act: activates Wnt/beta-catenin signaling in a reporter cell assay. activator, plate reader. activation, % at 9.35 µM. actives 1.2% (n = 300,000). AID 743398; in the data active = activation above about 30%, passing the limit was not always enough;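 note: 0% = neutral control wells and 100% = positive control wells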
HSF1 inh: HSF1 inhibition | NIH3T3-HGL HSE-luciferase, MG132-induced, luminescence 8 h; stronger effect = lower value | activity change, negative = inhibition, % at 7.5 µM (by protocol) | actives 0.77% (n = 300,000);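 active = more than half of replicate wells show activity change below -50%, luminescence cut by over half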;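 note: luciferase reports HSF-1 transcriptional activity via heat shock element; 0% = median of DMSO wells and -100% = zero luminescence signal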
The depositor's hits bear a star; u = inconclusive; x = not tested or not shown. An excerpt weighted towards active compounds, which were near 3.8% of everything screened.

SMILES	HSF1 activator	esBAF inh	MITF TRPM1 HTS	Wnt act	HSF1 inh
Cc1nc(N)sc1N=Nc1ccc(Br)cc1	11	75*	x	x	3
COc1ccc(NC(=O)N[C@@H]2CC[C@H](CCNC(=O)c3ccccc3F)O[C@@H]2CO)cc1	x	2	x	x	x
Cc1cc(/C=C\c2ccc3cc(N(C)C)ccc3[n+]2C)c(C)n1-c1ccccc1	x	-89	-100	x	x
CC(=O)N(C)C[C@@H]1Oc2ncc(C#Cc3ccccc3)cc2C(=O)N([C@H](C)CO)C[C@@H]1C	x	-2	x	x	x
c1ccc(OCCOc2ncnc3ccccc23)cc1	36	51*	u	x	23
c1ccc(CN2CCN(c3nc4ccccc4s3)CC2)cc1	39	u	77	40*	19
C[C@@H]1CN([C@H](C)CO)C(=O)c2cccc(NC(=O)C3CC3)c2O[C@H]1CN(C)S(=O)(=O)c1ccc(F)cc1	x	3	x	x	x
CC(=O)N[C@H]1CC[C@@H](CC(=O)NCC2CCCCC2)O[C@H]1CO	x	-2	x	x	x
C[C@H]1CN([C@@H](C)CO)C(=O)c2cc(NS(C)(=O)=O)ccc2O[C@H]1CN(C)Cc1ccc2c(c1)OCO2	x	2	x	x	x
COCCCNC(=O)c1cn(CC(C)C)c(=O)c2c1c1ccccc1n2C	-82	-2	-8	9	-75*
Cc1ccc(S(=O)(=O)N(C)C[C@@H]2OCCCC[C@H](C)Oc3ccc(NC(=O)Nc4ccccc4)cc3C(=O)N([C@H](C)CO)C[C@H]2C)cc1	x	2	x	x	x
O=C(C[C@@H]1CC[C@@H]2[C@H](COC[C@H](O)CN2C(=O)Nc2cc(Cl)cc(Cl)c2)O1)NCC1CCCCC1	x	0	x	x	x
Cc1ccc(-c2nc(NCc3ccco3)n(C(=O)c3ccco3)n2)cc1	34	60*	60	15	14
CCCn1ncc2c(Nc3ccc(C)c(C)c3)ncnc21	43	67*	98*	20	17
C[C@@H]1CN([C@H](C)CO)C(=O)Cc2cc(NC(=O)Nc3ccc(F)cc3)ccc2O[C@@H]1CN(C)S(=O)(=O)c1cccs1	x	-1	x	x	x
Cc1nn(C)cc1NC(=O)C[C@H]1CC[C@H]2[C@@H](COc3ccc(NC(=O)Nc4cccc(Cl)c4)cc3C(=O)N2C)O1	x	4	x	x	x
O=C(Nc1ccc(C(F)(F)F)cc1)N[C@@H]1CC[C@H](CC(=O)N2CCCCC2)O[C@@H]1CO	x	-3	x	x	x
C[C@H]1CN([C@@H](C)CO)C(=O)Cc2cc(NC(=O)c3ccncc3)ccc2O[C@H]1CN(C)C(=O)Nc1ccc2c(c1)OCO2	x	4	x	x	x
COc1ccc(CN(C)C[C@@H]2Oc3ccc(NS(=O)(=O)c4cn(C)cn4)cc3CC(=O)N([C@@H](C)CO)C[C@H]2C)cc1	x	-2	x	x	x
C[C@H]1CN([C@@H](C)CO)C(=O)c2cc(NC(=O)Nc3ccc4c(c3)OCO4)ccc2O[C@H]1CN(C)C(=O)Nc1ccc(F)cc1	x	2	x	x	x
CCOc1ccc(NC(=O)C(CC(=O)O)Cc2ccc(Br)cc2)cc1 (stereo not given)	-1	-7	3	0	-10
C[C@@H]1CN([C@H](C)CO)C(=O)c2cc(N(C)C)ccc2O[C@@H]1CN(C)C	x	-5	x	x	x
O=C(/C=C/c1ccco1)NC(=S)Nc1ccccc1O	10	x	48	3	4
CCCN1CCC(=O)N([C@H](CSc2ccc(Br)cc2)c2ccccc2)CC1	25	51*	89*	20	4
O=C(Nc1nc2c(F)cc(F)cc2s1)C1CC1	31	49*	x	15	7
SMILES	HSF1 activator	esBAF inh	MITF TRPM1 HTS	Wnt act	HSF1 inh
CCOC(=O)N1CCN(c2c(-c3ccc(C)cc3)c(=O)c2=O)CC1	1	-1	2	0	-4
CC(CN1CCOCC1)OC(=O)C(C)(c1ccccc1)c1ccccc1 (stereo not given)	-24	-1	-7	4	-3
Cc1ccccc1/[N+]([O-])=C/c1cccs1	95*	-7	0	x	50
COc1ccccc1NC(=O)C1=C(C)NC2=C(C(=O)CC(c3ccc(OC)c(OC)c3)C2)C1c1coc2ccccc2c1=O (stereo not given)	67*	2	-15	x	30
COc1ccc(OC)c(/C=C/C(=O)N2C(=O)c3cccc(N)c3C2=O)c1	86*	x	-53	0	83
COc1ccccc1C(=O)N1C[C@@H]2[C@H](c3ccccc31)[C@@H](CO)N2Cc1ccc(F)cc1	x	-6	x	x	x
Cc1cc(=O)c2n(Cc3ccccc3Cl)nc[n+]2[nH]1	91*	3	x	2	54
Cc1ccc(Cl)c(OCC(=O)Nc2ccc3c(c2)OCCO3)c1	5	86*	131*	x	11
Brc1ccc(OCc2cn3ccccc3n2)cc1	83*	x	93*	17	53
C=CCSc1n[nH]c(-c2cccs2)n1	15	18	26	5	2
CCC1=NN(C(=O)c2ccc(Cl)cc2)C(O)(c2ccccc2)C1 (stereo not given)	28	4	x	0	14
COc1ccc(/C=C/C2=CC(C)(C)NC(=S)N2)cc1OC	29	x	8	-1	12
Cc1sc(NC(=O)c2ccc(Cl)s2)c(C(N)=O)c1C	30	30	31	42*	24
Cc1cc(/C=N/NC(=O)c2ccoc2C)cc(C)c1O	x	69*	x	0	x
O=C(O)c1ccccc1Nc1ccccc1C(=O)O	-21	-12	-16	-1	-9
CCCC#Cc1cnc2c(c1)C(=O)N([C@@H](C)CO)C[C@@H](C)[C@H](CN(C)C(=O)Nc1ccccc1OC)O2	x	4	x	x	x
COc1ccccc1NC(=O)C(=O)NCCC1CCCCN1S(=O)(=O)c1ccccc1 (stereo not given)	2	-5	-11	0	1
Cc1cc(C)n(-c2nnc(NC(C)(C)C)nn2)n1	14	x	u	x	10
O=C(COc1ccccc1)n1nc(-c2ccc(Cl)cc2)nc1NCc1ccco1	31	66*	x	x	22
CC(=O)N1[C@@H]2c3ccc(-c4cccnc4)c(=O)n3C[C@@H]2[C@@H](CO)[C@@H]1C(=O)N1CCc2ccccc2C1	x	6	x	x	x
CCCN(C)C[C@@H]1Oc2cc(-c3cccc(C#N)c3)ccc2S(=O)(=O)N([C@H](C)CO)C[C@@H]1C	x	-2	x	x	x
Cc1cc(=O)oc(C)c1C(=O)Nc1ccc2ncccc2c1	1	-1	5	-4	-8
COc1ccc(C(=O)Nc2nc3ccccc3[nH]2)cc1S(=O)(=O)N1CCCC1	4	45*	10	5	5
CN(C)C(=O)C[C@@H]1CC[C@H](NC(=O)C2CCC2)[C@@H](CO)O1	x	-6	x	x	x
O=C(Nc1ccc2ccccc2c1)c1ccccc1F	56*	-4	11	9	29
Nc1cnn(Cc2ccc(F)cc2)c1	56*	3	-9	-1	30
O=c1c2ccccc2nnn1COc1cccc(Cl)c1	74*	59*	44	7	55
